Holding throughout (assay): NCI-60 one-dose screen, 48 h (100 = growth as untreated, 0 = no growth, -100 = all killed)
The subject of one experiment is NCI-H23 lung. Conditions: 10 µM unless noted.
In a further experiment the test system is NCI-H226 lung. Conditions: 10 µM unless noted.
In another experiment the test system is NCI-H322M lung. Conditions: 10 µM unless noted.
The test system of a further experiment is NCI-H460 lung. Conditions: 10 µM unless noted.
Another experiment concerns HOP-92 NSCLC. Conditions: 10 µM.
Another experiment has as its system NCI-H522 lung. Conditions: 10 µM.
For a further experiment, the system named is A549/ATCC NSCLC. Conditions: 10 µM unless noted.
In another experiment the test system is 786-0 renal. Conditions: 10 µM unless noted.
The next experiment relates to DU-145 prostate. Conditions: 10 µM unless noted.
A further experiment deals with K-562 leukemia. Conditions: 10 µM unless noted.
The test system of the next experiment is MALME-3M melanoma. Conditions: 10 µM unless noted.
The subject of the next experiment is MDA-MB-231 breast. Conditions: 10 µM unless noted.
In the next experiment the test system is RXF 393 renal. Conditions: 10 µM unless noted.
For the next experiment, the system named is SF-268 CNS. Conditions: 10 µM unless noted.
Another experiment relates to SF-295 CNS. Conditions: 10 µM unless noted.
The test system of a further experiment is SF-539 CNS. Conditions: 10 µM unless noted.
A further experiment concerns UACC-257 melanoma. Conditions: 10 µM unless noted.
The subject of another experiment is M14 melanoma. Conditions: 10 µM unless noted.
The test system of the next experiment is COLO 205 colon. Conditions: 10 µM unless noted.

The panel holds about 83,000 compounds, 20% with a hit somewhere; the sample as a whole holds those more often.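 Plates (96-well) were seeded with cells, treated with compound at one concentration, and incubated for 48 hours before percent growth was determined.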 Unmarked numbers belong to inactive results. Calls of active or inactive are those of the source. The calls were made as follows: active = growth percent below 10; inactive = the rest.

Regarding `Nc1nc2c(c3cnccc13)C(c1ccc(Cl)c(Cl)c1)Cc1cnccc1-2` (stereo not drawn), the growth was -37.6% (active) in the experiment with NCI-H23 lung; -26% (active) with NCI-H226 lung; -26.6% (active) in the experiment with NCI-H322M lung; -29.6% (active) with NCI-H460 lung; -45% (active) in the experiment on HOP-92 NSCLC; -16.4% (active) in the experiment with NCI-H522 lung. Besides, the growth in the experiment on A549/ATCC NSCLC was -24.7% (active); with 786-0 renal, -65.8% (active); in the experiment on DU-145 prostate, -5.69% (active); in the experiment with K-562 leukemia it was 4.04% (active); in the experiment on MALME-3M melanoma it was -67% (active); in the experiment with MDA-MB-231 breast, -35% (active). In addition, the growth with RXF 393 renal is -74.2% (active); in the experiment with SF-268 CNS, -10.9% (active); with SF-295 CNS, -29.9% (active); in the experiment with SF-539 CNS it was -45.1% (active); in the experiment on UACC-257 melanoma, -12.8% (active); with M14 melanoma, -44.2% (active).

Regarding `COC(=O)Nc1nc2ccc(C(=O)c3ccccc3N(C)C3COC3)cc2[nH]1`, the growth was 54.4% in the experiment on NCI-H23 lung; 49.6% in the experiment on NCI-H226 lung; 49.5% in the experiment with NCI-H322M lung; 13.5% in the experiment on NCI-H460 lung; 41.1% in the experiment on HOP-92 NSCLC; 13.1% in the experiment with NCI-H522 lung. The growth is 42.4% with A549/ATCC NSCLC; 34.4% in the experiment with 786-0 renal; 33.7% with DU-145 prostate; 58.8% with MALME-3M melanoma; 55.2% in the experiment with MDA-MB-231 breast; 45.7% in the experiment with SF-268 CNS. Moreover, the growth with SF-295 CNS was 14.3%; in the experiment with SF-539 CNS, 9.06% (active); with UACC-257 melanoma, 37.9%; in the experiment with M14 melanoma it was 12.8%.

For the compound `COC1=CC(c2ccc[nH]2)=N/C1=C\c1[nH]c(C)c(C(=O)CCCCC(=O)NC(C)(C)C)c1C`, the growth with NCI-H23 lung is 40.6%; with NCI-H226 lung, 37.3%; with NCI-H322M lung, 45.7%; in the experiment on NCI-H460 lung, 5.36% (active); in the experiment with HOP-92 NSCLC it was 3% (active); with NCI-H522 lung, -28.1% (active). Moreover, the growth was 11.4% in the experiment on A549/ATCC NSCLC; 44.4% with COLO 205 colon; 51.5% in the experiment on DU-145 prostate; 53.5% in the experiment with K-562 leukemia; 48.7% in the experiment on MALME-3M melanoma; -19.2% (active) with MDA-MB-231 breast. The growth in the experiment on RXF 393 renal is -47.1% (active); with SF-268 CNS, 60.2%; in the experiment with SF-295 CNS, 24%; in the experiment on SF-539 CNS, 63.1%; in the experiment on UACC-257 melanoma, 75.7%.

Regarding `O=[N+]([O-])c1ccc(-c2ncc(-c3ccc(O)cc3O)[nH]2)cc1`, the growth in the experiment on NCI-H23 lung was 105%; with NCI-H226 lung, 102%; in the experiment with NCI-H322M lung, 116%; in the experiment on NCI-H460 lung it was 109%; in the experiment with HOP-92 NSCLC it was 88.5%; with NCI-H522 lung it was 124%. Further, the growth in the experiment with A549/ATCC NSCLC was 44.9%; in the experiment on COLO 205 colon it was 112%; in the experiment with DU-145 prostate it was 143%; with K-562 leukemia it was 95.6%; with MALME-3M melanoma it was 218%; in the experiment on MDA-MB-231 breast it was 104%. The growth was 101% with SF-268 CNS, 118% in the experiment with SF-539 CNS, -43.6% (active) in the experiment on UACC-257 melanoma and 135% with M14 melanoma.

Turning to `O=C1OC(c2ccc(-c3ccccc3)cc2)=C/C1=C/c1c2ccccc2cc2ccccc12`, the growth was 99.4% with NCI-H23 lung; 78.5% in the experiment on NCI-H226 lung; 113% in the experiment on NCI-H322M lung; 94.5% in the experiment on NCI-H460 lung; 79.2% in the experiment with HOP-92 NSCLC; 109% in the experiment with NCI-H522 lung. The growth was 25.8% with A549/ATCC NSCLC; 101% in the experiment with COLO 205 colon; 121% in the experiment on DU-145 prostate; 93.3% in the experiment with K-562 leukemia; 113% in the experiment with MALME-3M melanoma; 98.5% in the experiment with MDA-MB-231 breast. Moreover, the growth in the experiment with SF-268 CNS was 95.9%; in the experiment on SF-539 CNS, 110%; in the experiment on UACC-257 melanoma, -47.9% (active); with M14 melanoma it was 108%.

For the compound `CCCCCSc1ccc2nc(NC(=O)OCC)sc2c1`, the growth with NCI-H23 lung is 18.5%; in the experiment with NCI-H226 lung it was 21.7%; with NCI-H322M lung, 41.3%; in the experiment on NCI-H460 lung, 10.5%; in the experiment on HOP-92 NSCLC, 31.7%; with NCI-H522 lung, 20.8%. Also, the growth in the experiment on A549/ATCC NSCLC is 34.6%; in the experiment on 786-0 renal it was 33.6%; in the experiment on DU-145 prostate, 22.8%; with K-562 leukemia, 15.9%; with MALME-3M melanoma, 42.2%; in the experiment on MDA-MB-231 breast, 26.4%. Moreover, the growth was 7.13% (active) in the experiment on RXF 393 renal; 50.8% with SF-268 CNS; 6.93% (active) in the experiment with SF-295 CNS; -12.1% (active) in the experiment on SF-539 CNS; 67.4% in the experiment on UACC-257 melanoma; 11.9% with M14 melanoma.

Regarding `N=C(N)c1ccc(-c2ccc(-c3cc(Cl)cc(Cl)c3)s2)cc1`, the growth with NCI-H23 lung is -77.4% (active); in the experiment on NCI-H226 lung, -64.7% (active); with NCI-H322M lung, -84.4% (active); in the experiment on NCI-H460 lung, -81.1% (active); in the experiment on HOP-92 NSCLC, -77.1% (active); in the experiment with NCI-H522 lung it was -41.2% (active). Moreover, the growth in the experiment with A549/ATCC NSCLC was -50.8% (active); in the experiment with 786-0 renal it was -73.3% (active); with DU-145 prostate it was -89.8% (active); with K-562 leukemia, -55.1% (active); with MALME-3M melanoma, -74.4% (active); with MDA-MB-231 breast, -78.4% (active). Moreover, the growth in the experiment with RXF 393 renal was -90.2% (active); in the experiment with SF-268 CNS, -66.1% (active); with SF-295 CNS, -87.3% (active); in the experiment with SF-539 CNS it was -92.7% (active); with UACC-257 melanoma, -44% (active); in the experiment on M14 melanoma, -85.3% (active).

In the case of `O=C1C(=O)c2ccccc2C(O)=C1CCCc1ccc(C2CCCC2)cc1`, the growth in the experiment with NCI-H23 lung is 36.5%; in the experiment with NCI-H226 lung, 36.8%; in the experiment on NCI-H322M lung, 37.9%; in the experiment with NCI-H460 lung, 9.54% (active); in the experiment with HOP-92 NSCLC it was 78.2%; in the experiment with A549/ATCC NSCLC, 37.9%. The growth is 43.8% with 786-0 renal; 54.7% in the experiment on COLO 205 colon; 40.5% in the experiment on DU-145 prostate; 19.2% in the experiment on K-562 leukemia; 84% in the experiment on MALME-3M melanoma; 56.5% in the experiment with MDA-MB-231 breast. For the same compound, the growth was 57.9% with RXF 393 renal; 47.6% in the experiment on SF-268 CNS; 27.3% with SF-295 CNS; 22.9% with SF-539 CNS; 40.7% in the experiment on UACC-257 melanoma.

`CC(=O)OC1CC2C3CCC4C[C@@H](NC(=O)C=C(C)C)CC[C@]4(C)C3CC[C@]2(C)[C@H]1C(C)N(C)C` (stereo partly drawn): the growth with NCI-H23 lung was 40.6%; with NCI-H226 lung it was 30.5%; in the experiment on NCI-H322M lung, -2.28% (active); in the experiment with HOP-92 NSCLC it was -36.2% (active); in the experiment on NCI-H522 lung, 61.2%; in the experiment with A549/ATCC NSCLC, 11.6%. Also, the growth is -84% (active) with COLO 205 colon; 31.6% in the experiment with DU-145 prostate; -37.5% (active) with K-562 leukemia; -54% (active) in the experiment with MALME-3M melanoma; -36.1% (active) in the experiment with MDA-MB-231 breast; -64.6% (active) in the experiment with RXF 393 renal. Besides, the growth in the experiment with SF-268 CNS was -63% (active); with SF-295 CNS it was -37.6% (active); in the experiment with SF-539 CNS, -76.5% (active); with UACC-257 melanoma, -58.4% (active); in the experiment on M14 melanoma it was -59.9% (active).

Values taken from PubChem BioAssay (NCI).
